# Compound activity: PubChem, National Center for Advancing Translational Sciences (NCATS)
# DRD3 agonist: activates the human D3 dopamine receptor | P35462 | D3R DiscoveRx beta-arrestin cells, luminescence, 90 min | max activation, % | hit rate 0.58% among 410,000; in the data active means max activation above about 30%; further: 0% is about no effect
#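 Cells at 1500/well, incubated overnight, then treated with pinned compounds (dopamine as control) for 90 min at 37 degrees C. DiscoveRx reagent added for 30 - 60 minutes at room temperature; luminescence read.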
# MBNL1 CUG block: inhibitors of human MBNL1 binding to CUG repeat RNA. Q9NR56. TR-FRET MBNL1-His/biotin-(CUG)12 binding, 665/545 ratio. Potency, µM (doses to about 57.5 µM), for inactives: at the top dose activity change, negative = inhibition, hits mostly inhibitors. hit rate 0.036% among 280,000; active means well fitted inhibition curve with a large enough effect in the signal ratio, with a control signal flat, not every such curve was filed as active; inconclusive means small, poorly fitted or top-dose-only effect, or effect the other way, or a change in a side signal; inactive means no such curve, though single readings can be large or run the other way; the % refers to the signal ratio; further: potency means the concentration at half of the fitted maximal effect; on the % scale 0 is the no-effect control and ±100 the full control effect
#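 Compound titration spanned 92 nM–58 uM against the MBNL1-His/biotin-(CUG)12 complex. After 60 min at room temperature with 5 nM streptavidin-XL665 and 0.055 ng/ul terbium anti-His, ratiometric 665/545 nm emission (Ex 340 nm) normalized to controls.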
# a7 integrin act: integrin-mediated muscular dystrophy alleviation activation | Potency, µM (doses to about 38.3 µM), inactives show at the highest dose activation, hits mostly activators | hit rate 0.064% among 350,000 | alpha7betagal myoblasts, beta-gal FDG fluorescence, 48 h;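 further: potency means the concentration at half of the fitted maximal effect; 100% = response of the positive control SU9516; nearly all actives have a fitted effect of over 60% in size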
#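 Alpha7betagal+/- myoblasts (passage 13) were plated 16-24 hr, then exposed to compounds (1:260 dilution of DMSO stock) for 48 hours at 37C. After MPER lysis, β-galactosidase reporter activity was read as FDG fluorescence (ex 480/em 540) after 30 minutes.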
# PTHR1 agonist: activates the human parathyroid hormone receptor PTHR1; Q03431; HEK293 GP2 PTHR1 cells, GloSensor cAMP luminescence, 1 h; Potency, µM (highest dose often 115 µM), inactives show top-dose activation, hits mostly activators; hit rate 0.075% among 410,000; further: potency means the concentration at half of the fitted maximal effect; nearly all actives have a fitted effect of over 55% in size
#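 HEK-293-derived GP2 cells expressing PTHR1 and a GloSensor cAMP reporter, 3,000/well, plated overnight, given luciferin plus IBMX (each 0.5 mM as added) for 1 h at 37 °C, then compound for 1 h at 37 °C. Luminescence was read after 15 min at room temperature.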
# D3 antag: blocks the human D3 dopamine receptor; hit rate 2.5% among 360,000; P35462; D3R cells, DiscoveRx beta-arrestin luminescence, antagonist mode; active compounds read low; max response, negative = inhibition, %; in the data active means max response below about -50%; inconclusive means no clear call, values can overlap the other calls; further: on the % scale 0 is the no-effect control and ±100 the full control effect
#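 Cells plated overnight at 1500 cells/well, then exposed to library compounds with dopamine controls for 90 minutes at 37 degrees C. DiscoveRx reagent added for 30–60 minutes at room temperature; luminescence read, quantitative HTS format.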
# CBFb-RUNX1 inh: inhibitors of human CBF-beta and RUNX1 interaction; Q01196+Q13951; AlphaScreen CBFb-His/RUNX1-biotin binding, biochemical; Potency, µM (highest dose often 59.8 µM), inactives show at the top dose activity, negative = inhibition, actives largely listed as inhibitors; 230,000 tested, under 10 active; further: % of control where 0% means no effect
# Target sequence (Q01196 whole entry, looked up): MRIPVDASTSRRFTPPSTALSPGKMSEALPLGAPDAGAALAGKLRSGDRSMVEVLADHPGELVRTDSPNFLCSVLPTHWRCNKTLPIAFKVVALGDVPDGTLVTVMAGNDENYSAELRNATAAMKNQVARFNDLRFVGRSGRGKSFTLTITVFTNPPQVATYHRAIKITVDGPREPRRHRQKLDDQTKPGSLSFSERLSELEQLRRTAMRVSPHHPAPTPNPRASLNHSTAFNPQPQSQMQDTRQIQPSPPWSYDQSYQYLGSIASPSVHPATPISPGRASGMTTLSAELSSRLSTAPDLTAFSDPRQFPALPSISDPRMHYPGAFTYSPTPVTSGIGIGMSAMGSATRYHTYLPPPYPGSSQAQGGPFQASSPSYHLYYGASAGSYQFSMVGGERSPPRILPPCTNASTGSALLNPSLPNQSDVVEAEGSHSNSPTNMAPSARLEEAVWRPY
# Target sequence (Q13951 whole entry, looked up): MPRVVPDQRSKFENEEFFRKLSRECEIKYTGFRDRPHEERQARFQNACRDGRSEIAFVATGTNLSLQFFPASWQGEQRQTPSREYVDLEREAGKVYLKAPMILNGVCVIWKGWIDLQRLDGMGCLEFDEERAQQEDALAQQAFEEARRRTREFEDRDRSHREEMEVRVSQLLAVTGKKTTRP
#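 Interaction loss through any mechanism counts as activity. Pre-formed complex of His-CBF-beta and biotin-RUNX1 (30 nM apiece) is incubated with compound 15 min, then with 50 ng nickel and 50 ng streptavidin beads for 90 min before AlphaScreen detection.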
# * = called active by the depositor; i = inactive; ? = inconclusive; . = no result given; ! = not active in a repeat; [ ] = remark or other dose. Only some compounds are listed: those with a hit (about 2.8% of all), similar ones and a draw of the others. Unless noted, the call rests on the fitted dose curve; in most records, active means well fitted curve in the direction sought with a large enough effect; inconclusive means small, poorly fitted or top-dose-only effect, or another doubt; inactive means no such curve, though single readings can be large; an effect the other way counts as inactive or inconclusive.
SMILES,DRD3 agonist,MBNL1 CUG block,a7 integrin act,PTHR1 agonist,D3 antag,CBFb-RUNX1 inh
COCc1c(C(=O)OCc2nc3ccsc3c(=O)[nH]2)oc2ccccc12,1.9,.,1.12µM*,i,-19.2,.
Cc1cc(C)c(C(=O)CC(=O)c2ccccc2Cl)c(O)c1,-11.7,2.8%,6.1%,-16.9%,-63.9*,.
CC1CCCC12NC(=O)NC2=O (stereo not drawn),5.7,.,11.7%,-24.2%,-2.6,.
CCC(CO)Oc1cc(NCc2ccccc2O)c2ncn(C(C)C)c2c1 (stereo not drawn),50.4*,.,-15.8%,-14.6%,182.8,.
CC(C)(c1cc(Cl)c(O)c(CN2CCOCC2)c1)c1cc(Cl)c(O)c(CN2CCOCC2)c1,-7.4,.,5.0%,-17.4%,-25.2,.
COc1cc2c(cc1NC(=O)CSc1nc3ccccc3[nH]1)oc1ccccc12,-7.7,-6.7%,-37.5%,i,-74.7*,-0.9%
CN(C)CCOC(=O)Cc1ccc(Cl)cc1,-1.6,1.8%,14.7%,-3.2%[57.5 µM],1.5,-10.9%
CC1=CC(=O)C=C(C)C1=NOS(=O)(=O)c1ccccc1,-9.4,-2.6%,-44.3%,-5.7%,-56.1*,1.6%
CC(O)C(NS(=O)(=O)c1ccc(Cl)cc1)C(=O)OCC(=O)c1ccc2c(c1)NC(=O)CO2 (stereo not drawn),-4.6,.,3.7%,-19.6%,3.9,.
O=C(Cn1c(C(=O)N2CCc3ccccc3C2)cc2sccc21)c1ccccc1,-14.0,30.9%,-15.1%[7.66 µM],22.4µM*,-5.9,-7.2%
Cc1ccc(NC(=O)CN2CC(C)SC2=NC2CCCCC2)cc1 (stereo not drawn),-16.4,21.0%,3.8%,?,-95.5*!,3.3%
Cc1ccc2nc(-c3ccncc3)cc(-c3ccccc3)c2c1,56.6*,-12.7%,10.6%,i,24.4,-0.8%
c1ccc(CN(CCN(Cc2ccccn2)Cc2ccccn2)Cc2ccccn2)nc1,.,.,.,.,.,10.1%
O=S1(=O)CCO[C@H]2Cc3ccccc3[C@H]2N1Cc1ccc(Cl)cc1,53.7*,-8.3%,29.8%,-11.4%,-7.2,.
CN(Cc1ccccc1)C(=O)COC(=O)c1cc(NS(=O)(=O)c2cccs2)ccc1O,0.5,-2.4%,31.6%,-53.2%,27.4,-6.8%
O=C(Oc1c(CN2CCOCC2)cc(Cl)c2cccnc12)c1ccc(F)cc1,-24.0,?,-65.0%,-14.1%,-61.4*,2.5%
COc1ccc(NC(=O)CN2CCCCC2)cc1S(=O)(=O)N1CCCCC1,-6.5,.,-3.1%,i,-4.1,.
Cc1cc(F)ccc1NC(=O)c1ccc(NS(=O)(=O)c2cccs2)cc1,-3.5,.,-28.7%,i,-19.3,.
COc1ccc(C(CNC(=O)c2oc3ccc(Br)cc3c2C)N2CCCCC2)cc1 (stereo not drawn),-15.4,5.0%,-20.8%,i,-75.7*,1.5%
O=C(N/N=C/c1ccc(-c2ccccc2Cl)o1)c1ccccc1,-20.3,-3.1%,-24.5%,-27.2%,?,0.5%
CN1CCN(c2nc3c(c(=O)[nH]c(=O)n3C)n2Cc2ccc(Cl)cc2)CC1,-2.8,-10.1%,0.1%,5.1%,-5.9,.
CCN(CCN(C)C)C(=O)Cn1ncc2c([nH]c3ccc(C)cc32)c1=O,5.1,.,.,i,.,.
CCCOc1cc(NCc2ccccc2)c2ncn(C(C)C)c2c1,9.8,.,-12.7%,-22.6%,6.9,.
O=c1[nH]c2cc3ccccc3cc2nc1-c1nnnn1C1CCCC1,-15.2,.,.,-27.3%,-68.1*,.
CCOc1ccc2[nH]c(SCC(=O)OC)c([N+](=O)[O-])c2c1,-12.6,?,0.4%,i,-53.4*,6.0%
SMILES,DRD3 agonist,MBNL1 CUG block,a7 integrin act,PTHR1 agonist,D3 antag,CBFb-RUNX1 inh
O=C(Nc1cccc2[nH]c([C@H]3C[C@H](O)[C@@H](CO)O3)nc12)NC(c1ccccc1)c1ccccc1,1.4,.,.,-24.3%,15.9,.
Cc1ccc(S(=O)(=O)N2C3CCCCC3O[C@H]2CC(=O)c2cccc3ccccc23)cc1 (stereo partly drawn),-2.2,.,.,-6.9%,-11.7,.
Oc1ccc(C[C@H]2CN([C@@H](Cc3ccc(O)cc3)CN3CCC[C@@H]3CN3C(=S)NC[C@@H]3Cc3ccccc3)C(=S)N2CCc2ccccc2)cc1,-18.6,.,.,6.9%,-52.5*,.
CC(C)c1ccc(CN2CCC(C(=O)NCc3cccnc3)CC2)cc1,-5.2,-4.6%,2.2%,i,-83.4*,-9.3%
O=C(Nc1ccc(F)cc1)Nn1cnnc1,-4.0,-22.7%,22.2%,i,-3.2,.
COc1ccc([N+](=O)[O-])cc1NS(=O)(=O)c1cccc(C(=O)O)c1,-22.0,?,3.6%,-7.0%,-28.9,5.8%
O=C(CN1CCCCC1)Nc1cccc([N+](=O)[O-])c1,-18.4,?,23.3%,i,-62.1*,3.0%
Cc1ccccc1NC(=O)CSc1nc2c(oc3ccccc32)c(=O)n1Cc1ccco1,-14.0,.,.,2.1%,.,.
O=C(C1CCC(CNS(=O)(=O)c2cccc3nsnc23)CC1)N1CC=C(c2ccccc2)CC1 (stereo not drawn),60.0*,?,-29.3%,-46.3%,179.5,-0.8%
CC1=C(\C=C/C(C)=C/C=C\C(C)=C\C(=O)O)C(C)(C)CCC1,.,.,.,.,.,15.7%
Cc1cccc2c(N=O)c(O)[nH]c12,0.7,?,-25.4%,-12.8%,-1.3,7.4%
Cc1ccc(-n2nnc3c(=O)n(Cc4cccc(C)c4)cnc32)cc1,-7.5,?,21.4%,i,-0.7,9.9%
c1ccc(SCCOCCN2CCc3ccccc3C2)cc1,-29.4,-7.3%,-20.4%,i,-78.2*,2.9%
O=C(NC1CCN(Cc2ccccc2)CC1)c1ccccc1Cl,-6.3,-1.0%,28.1%,-22.0%,?,.
COc1cc(C(=O)NCc2ccncc2)cc(OC)c1OC,5.2,4.1%,-14.3%,i,4.2,5.6%
Cn1cc(CN2CCC(C(=O)NC(c3ccc(-c4ccccc4)cc3)c3cnccn3)CC2)c2ccccc21 (stereo not drawn),-22.5,.,.,-9.4%,?,.
CCOC(=O)N1CCN(C(=O)CSc2nc3c([nH]c4ccccc43)c(=O)n2CC)CC1,45.9*,4.8%,-5.1%,i,27.3,.
COc1ccc(C(CNC(=O)c2oc3ccc(OC)cc3c2C)N2CCCC2)cc1 (stereo not drawn),-28.0,.,-35.9%,-12.7%,-18.9,.
CN(C)c1ccc(NC(=O)CCSc2nc(-c3ccco3)cc(C(F)(F)F)n2)cc1,6.9,.,.,-3.5%,.,.
COCCNC(=O)c1c(C)cc(C)cc1C,0.1,-1.1%,0.2%,i,-76.9*,-0.5%
Oc1c(Br)cc(Br)cc1C=Nc1ccc2c(c1)OCCO2,-12.0,1.0%,-9.9%,-30.8%,-63.5*,6.3%
